JMJD2A Tudor = qHTS Assay for Inhibitors of JMJD2A-Tudor Domain. Potency, µM (doses to about 114 µM), for inactives: at the highest dose activity change, negative = inhibition, usual class: inhibitors. Lysine-specific demethylase 4A (Homo sapiens), O75164. AlphaScreen JMJD2A-Tudor / H3K4me3 peptide binding. actives 4.4% (n = 390,000). AID 504339, 2011; note: % is set by controls: 0 for no effect and ±100 for the full control effect; nearly all actives have a fitted effect of over 50% in size
Sfp PPTase inh = qHTS Assay for Inhibitors of Bacillus subtilis Sfp phosphopantetheinyl transferase (PPTase). Potency, µM, inactives show largest response in the series, negative = inhibition, usual class: inhibitors. actives 3.5% (n = 310,000). 4'-phosphopantetheinyl transferase ffp (Bacillus subtilis), Q9F4F7. Biochemical Sfp PPTase activity, qHTS;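 note: the enzyme is Sfp with the accession as filed and its product quenches rhodamine fluorescence; 0% = enzyme reaction without inhibitor and -100% = no enzyme wells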
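Fluorescence-quenching assay: 15 nM Sfp-PPTase preincubated 15 min at room temperature with compound, then 5 uM rhodamine-CoA and 12.5 uM BHQ-2-labelled YbbR peptide added. Fluorescence (ex 525/em 598 nm) read at start and after 30 min; difference gives rate.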
HP1b binding inh = HTS for Inhibitors of HP1-beta Chromodomain Interactions with Methylated Histone Tails; Chromobox protein homolog 1 (Homo sapiens), P83916; AlphaScreen HP1-beta / biotin-H3K9me3 peptide binding; Potency, µM (series often up to 114 µM), without a hit: at the top dose activity change, negative = inhibition, usual class: inhibitors; actives 0.56% (n = 390,000); note: nearly all actives have a fitted effect of over 70% in size
Target sequence (P83916 whole entry, looked up): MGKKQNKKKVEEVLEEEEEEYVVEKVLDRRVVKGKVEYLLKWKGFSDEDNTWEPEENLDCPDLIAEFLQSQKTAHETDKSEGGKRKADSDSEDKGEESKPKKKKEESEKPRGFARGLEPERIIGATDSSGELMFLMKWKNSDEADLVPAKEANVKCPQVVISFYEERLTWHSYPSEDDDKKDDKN
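AlphaScreen: HP1-beta (50 nM) preformed 30 min with biotin-H3(1-18)K9me3 peptide (50 nM) in PBS pH 7.4, 0.01% Tween-20. Compound added for 30 min at RT, then streptavidin donor/nickel chelate acceptor beads (10 ug/mL) for 30 min.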
L3MBTL1 block = qHTS Assay for the Inhibitors of L3MBTL1; Lethal(3)malignant brain tumor-like protein 1 (Homo sapiens), Q9Y468; AlphaScreen L3MBTL1–H3K9me1 peptide binding; Potency, µM (highest dose often 57.1 µM), for inactives: top-dose activity, negative = inhibition, most hits filed as inhibitors; actives 0.66% (n = 230,000); AID 485360, 2010; note: % is set by controls: 0 for no effect and ±100 for the full control effect; nearly all actives have a fitted effect of over 60% in size
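Displacement of a biotinylated histone H3(1-15) peptide monomethylated at Lys9 (75 nM) from L3MBTL1 (50 nM) was measured by AlphaScreen after a 30 min room-temperature compound incubation; cefsulodin titration served as intraplate control.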
G9a inh = qHTS Assay for Inhibitors of Histone Lysine Methyltransferase G9a | G9a H3K9 monomethylation, AlphaScreen, 2 h | Potency, µM (top dose mostly 102 µM), inactives show at the highest dose activity, negative = inhibition, most hits filed as inhibitors | actives 8.8% (n = 350,000) | AID 504332, 2011; note: % is set by controls: 0 for no effect and ±100 for the full control effect; nearly all actives have a fitted effect of over 75% in size
Target sequence (Q96KQ7 913-1193 limits assumed): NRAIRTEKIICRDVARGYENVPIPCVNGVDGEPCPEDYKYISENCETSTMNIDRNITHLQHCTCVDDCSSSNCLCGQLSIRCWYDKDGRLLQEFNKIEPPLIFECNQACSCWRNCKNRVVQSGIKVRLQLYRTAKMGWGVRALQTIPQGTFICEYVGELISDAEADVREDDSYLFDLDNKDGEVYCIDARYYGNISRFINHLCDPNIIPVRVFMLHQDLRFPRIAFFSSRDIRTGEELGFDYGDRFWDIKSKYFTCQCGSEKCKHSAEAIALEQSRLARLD
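Quantitative HTS format: methyltransferase activity on a biotin-tagged H3K9 peptide is measured by AlphaScreen, using a rabbit anti-monomethyl-H3K9 antibody with streptavidin donor and anti-IgG acceptor beads. Final levels are 20 nM enzyme, 500 nM peptide, 20 uM SAM; 2 h RT.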
BAZ2B inh = qHTS Assay for Inhibitors of BAZ2B; Bromodomain adjacent to zinc finger domain protein 2B (Homo sapiens), Q9UIF8; AlphaScreen BAZ2B-H3K14Ac peptide displacement; Potency, µM (top dose mostly 114 µM), for inactives: top-dose activity change, negative = inhibition, usual class: inhibitors; actives 4.4% (n = 360,000); note: % is set by controls: 0 for no effect and ±100 for the full control effect; nearly all actives have a fitted effect of over 60% in size
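BAZ2B (50 nM) with biotin-H3(5-23)K14Ac peptide (50 nM) in PBS pH 7.4, 0.01% Tween-20, preformed 30 min, then compound 30 min at room temperature; top concentration 110uM. AlphaScreen streptavidin donor/nickel chelate acceptor beads (10 ug/mL final), 20 min dark, signal read.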
Active calls of the source: *; ? = inconclusive; / = no result given; ! = a repeat was not active; [ ] = another dose, or the depositor's remark. Compounds with a hit are over-represented: about 12% of the library has one in this group of screens. Calls come from the whole dose curve; as a rule, active = well fitted curve in the direction sought with a large enough effect; inconclusive = small, poorly fitted or top-dose-only effect, or another doubt; inactive = no such curve, though single readings can be large; an effect the other way counts as inactive or inconclusive. Potency is the fitted concentration of half-maximal effect.

SMILES	JMJD2A Tudor	Sfp PPTase inh	HP1b binding inh	L3MBTL1 block	G9a inh	BAZ2B inh
CCc1ccc(NC(=O)CN2C(=O)c3ccccc3Sc3ccc(C(=O)N4CCCC4)cc32)cc1	-12%	/	3%	/	-31%[59 µM]	-15%
Cc1cccc(Oc2ncnc3oc(-c4ccccc4)cc23)c1C	20%	12%	44%	1%	-5%[59 µM]	19%
O=[N+]([O-])c1cccc(OCc2cn3cccnc3n2)c1	-4%[11.4 µM]	3%	?	/	7%	-12%
Cc1ccc(Cl)cc1N1CCN(C(=S)NCc2ccco2)CC1	-19%	6%	-9%	-3%[2.29 µM]	?	?
CCOC(=O)NNc1ccc2nonc2c1[N+](=O)[O-]	56µM*	20µM*	?	32µM*	/	40µM*
CC(=O)N1CCC2(CCN(Cc3ccc(C#N)cc3)CC2)CC1	/	9%	/	/	-1%[12.7 µM]	/
CCC(c1nnnn1Cc1ccco1)N1CCN(c2cc(Cl)ccc2C)CC1 (stereo not given)	50µM*	-1%	?	-1%	10%[59 µM]	?
O=C(CSc1ccccn1)N/N=C/c1cc([N+](=O)[O-])ccc1O	?	17%	59%	/	-4%[12.7 µM]	45µM*
OC(CNC1CCCc2ccccc21)COc1c(Cl)cccc1Cl (stereo not given)	5.6µM*	?	7%	3%	7.9µM*	40µM*
CCCN1CCN(C(=S)Nc2ccc([N+](=O)[O-])cc2)CC1	-28%	?	-22%	5%	28µM*	2%
COC(=O)c1ccccc1NC(=O)CN(c1ccccc1OC)S(C)(=O)=O	-10%	/	23%	/	-43%[59 µM]	1%
CC(=O)c1ccc(NC(=O)CCc2c(C)nc3c(c2C)c(=O)n(C)c(=O)n3C)cc1	-14%	/	20%	/	10%[59 µM]	-5%
COc1ccc(NC(=S)NCCc2c[nH]c3ccccc23)c(OC)c1	-30%	26%	7%	-25%	50µM*	45µM*
COc1ccccc1OCCCOc1ccc(/C=C2\SC(=O)NC2=O)cc1OC	-32%	6%	8%	1%[2.29 µM]	3%[0.501 µM]	-30%
Nc1nc(SCC(=O)Nc2ncc(Cl)cc2Cl)n[nH]1	-8%	/	14%	-9%	-5%[12.7 µM]	-38%
Cc1cc(NS(=O)(=O)c2ccc(NC(=O)CN3C(=O)NC(C)(c4ccccc4)C3=O)cc2)nc(C)n1 (stereo not given)	6%	/	27%	0%	14µM*	9%
CCc1nnc(NS(=O)(=O)c2ccc(NC(=O)c3ccccc3C)cc2)s1	-10%	7%	29%	/	-49%	/
N#Cc1ccc(CN2CCCC3(CCN(C(=O)c4cccc(F)c4)CC3)C2)cc1	/	13%	/	/	6%[12.7 µM]	/
C=C1CC2C3C=C(C)C4=CC(=O)CCC4(C)C3CCC2(C)[C@@]1(OC(C)=O)C(C)=O (stereo not given in full)	/	-10%	/	/	18µM*	/
C=C(C)CSc1nc2sc3c(c2c(=O)n1-c1ccccc1)CC(C(C)C)OC3 (stereo not given)	-12%	/	21%	/	-5%[59 µM]	-2%
O=C(OCC1CCCO1)c1ccc2c(c1)N(Cc1c(F)cccc1Cl)C(=O)c1ccccc1S2(=O)=O (stereo not given)	-16%	/	30%	/	-27%[59 µM]	-9%
CC1=NN(c2ccccc2)C(=O)C1N=Nc1ccc(N)cc1 (stereo not given)	?	-28%	?	25µM*	?	13µM*
COC(=O)CNC(c1ccccc1)c1cc(Br)ccc1NC(=O)c1cc(OC)c(OC)c(OC)c1 (stereo not given)	-24%	/	30%	/	-22%[59 µM]	-15%
COc1ccc(Cl)cc1NC(=O)CSc1sc2c(O)cc(=O)[nH]c2c1C#N	-13%	-29%	11%	/	?	-31%
CCOC(=O)N1CCN(Cc2c(O)ccc3ccccc23)CC1	?	-5%	?	-7%	?	0%
SMILES	JMJD2A Tudor	Sfp PPTase inh	HP1b binding inh	L3MBTL1 block	G9a inh	BAZ2B inh
Cc1cc(C(=O)CSc2n[nH]c(N)n2)c(C)n1-c1cc(F)ccc1F	-28%	-17%	5%	/	?	?
Cc1ccc(S(=O)(=O)N(CC(=O)NCCSCc2ccco2)c2ccc(F)cc2)cc1	/	56µM*	/	-11%	/	?
C[N+](C)(C)CC(=O)N/N=C/c1c2ccccc2cc2ccccc12	?	-2%	42%	/	35µM*	56µM*
COc1ccc(/C(C)=N/N=C2/NC(=O)CC(C(=O)O)S2)cc1 (stereo not given)	45µM*	5%	8%	4%	12%[59 µM]	-3%
CCc1cccc(OCC(=O)Nc2cc(Cl)ccc2-n2cncn2)c1	-4%	/	43%	2%	2%[12.7 µM]	6%
O=C(NCCCSc1ccccc1)c1cccnc1	2%	15%	37%	/	28µM*	-35%
COc1cccc2cc(C(=O)NCCN3CCOCC3)oc12	-5%	-7%	30%	/	45µM*	-24%
O=C(O)c1cccc(-n2cccc2/C=C2/NC(=O)N(c3ccc(Cl)cc3)C2=O)c1	0.79µM*	14µM*	1.1µM*	0.79µM*	1.4µM*	1.8µM*
CN(C)CC1CCn2c(c(C3=C(c4cn(C)c5ccccc45)C(=O)NC3=O)c3ccccc32)C1 (stereo not given)	/	-22%	/	/	/	/
Cc1cc(C(F)F)n2ncc(C(=O)NCc3ccccc3F)c2n1	3%	8%	34%	2%	22%[59 µM]	-5%
Cc1cc(C=C2C(=O)c3ccccc3C2=O)c(C)n1-c1cccc(C(=O)O)c1	-38%	0%	-15%	/	40µM*	?
Cc1ccc(S(=O)(=O)NC2CCCCCCC2)cc1	-2%	1%	42%	1%	/	-3%
C#CC[N+]1(CC#Cc2ccc(C#CC[N+]3(CC#C)CCOCC3)cc2)CCOCC1	-15%	13%	11%	14%	8.9µM*	9%
Cc1cc(C)c(OCCCCN2CCC(C)CC2)c(Br)c1	5µM*	-3%	?	/	-47%	?
CC(=O)C1=C(O)C(=O)N(Cc2cccnc2)C1c1ccccc1Cl (stereo not given)	-33%	8%	25%	3%	-7%[59 µM]	-8%
CC(=O)c1cccc(NC(=O)c2nc(-c3ccccc3)n(-c3ccccc3C)n2)c1	-14%	/	11%	/	-35%[59 µM]	-9%

Screening results from PubChem BioAssay.
